Out of some 360,000 compounds screened, about 11,000 (3.1%) were called active. The full list was thinned out, with actives kept by preference. Unmarked numbers belong to inactive results. Rule as the data show it: active = activity change below about -30%; inactive = the rest.
% is scaled to controls: 0 for no effect and ±100 for the full control effect.

The experiment deals with D(1A) dopamine receptor (Homo sapiens) (UniProt P21728). The experiment is described as follows: Antagonist of Human D 1 Dopamine Receptor: qHTS. The settings on record: HEK293 TREx D1 cells, calcium flux, dopamine EC80; at 10 µM; stronger effect = lower value. The gist of the method: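 Using tetracycline-induced force-coupled D1 Hek293 cells and a calcium dye, signals were followed for 180 s after compound, then for 180 s after EC80 dopamine, to detect inhibitors.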
Chain of D(1A) dopamine receptor (Homo sapiens) (P21728 whole entry, looked up): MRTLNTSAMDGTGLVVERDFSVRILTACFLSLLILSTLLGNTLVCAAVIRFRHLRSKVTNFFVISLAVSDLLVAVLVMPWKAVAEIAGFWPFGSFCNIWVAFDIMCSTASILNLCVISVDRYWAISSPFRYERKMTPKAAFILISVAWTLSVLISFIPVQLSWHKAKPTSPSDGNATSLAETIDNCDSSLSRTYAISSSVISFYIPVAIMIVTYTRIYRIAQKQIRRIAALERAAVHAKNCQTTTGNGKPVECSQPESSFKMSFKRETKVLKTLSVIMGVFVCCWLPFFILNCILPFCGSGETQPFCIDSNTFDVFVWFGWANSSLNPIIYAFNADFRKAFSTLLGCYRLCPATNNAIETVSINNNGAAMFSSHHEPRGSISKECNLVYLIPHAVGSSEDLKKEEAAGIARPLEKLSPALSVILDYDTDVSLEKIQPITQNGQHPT
For orientation: Quantitative high-throughput screening tests each substance at several concentrations.
In the case of `COc1ccc(OCc2ccc(-c3nc(C#N)c(N4CCN(c5ccccc5)CC4)o3)o2)cc1`, the activity change, negative = inhibition was -27.6%.

On to `CCc1ccccc1NC(=O)CSc1nnc(-c2ccncc2)o1`, for which the activity change, negative = inhibition is 7.4%.

With `O=C(c1cc(COc2ccc(F)c(F)c2)on1)N1CCOCC1`, the activity change, negative = inhibition is -16.4%.

Take `COc1ccc(C(=O)C2CCCN(Cc3cccn3-c3ccccn3)C2)c(C)c1` (centres undefined): the activity change, negative = inhibition is -34.5% (active).

On to `Cc1cc(Cl)c(S(=O)(=O)Nc2ccc3c(c2)OCCO3)cc1OCC(N)=O`, for which the activity change, negative = inhibition was -35.2% (active).

For the compound `Fc1ccc(CSc2nc(NCc3ccccc3)c3ccccc3n2)cc1`, the activity change, negative = inhibition was 21.1%.

Regarding `O=C(NCCc1c[nH]c2ccccc12)C1CCN(Cc2ccc(Br)cc2)CC1`, the activity change, negative = inhibition was -56.3% (active).

For the compound `COc1cccc(CNCCc2c[nH]c3ccccc23)c1OCc1ccccc1F`, the activity change, negative = inhibition is -35.2% (active).

With `O=C(Cn1cc(SCc2ccccc2)c2ccccc21)N1CCCCC1`, the activity change, negative = inhibition was -7.17%.

For `Cc1ccc(NC(=O)NC(=O)c2ccccc2)cc1F`, the activity change, negative = inhibition was -1.14%.

Take `Cc1cccc(NC(=O)c2cc3c(C)nn(-c4ccccc4)c3s2)c1`: the activity change, negative = inhibition is 1.08%.

Turning to `COc1ccc(NC(=O)Nc2cccc(-c3noc(C)n3)c2)cc1`, the activity change, negative = inhibition is 8.89%.

As to `CC1(C)NC(=O)N(CCOc2cccc(Oc3ccccc3)c2)C1=O`, the activity change, negative = inhibition was 1.02%.

With `O=c1c2ccccc2n(Cc2cccc(Cl)c2)c(=O)n1Cc1ccccc1`, the activity change, negative = inhibition was -3.55%.

With `O=C(NCc1ccco1)c1nn2cccnc2c1Cl`, the activity change, negative = inhibition was 15.7%.

As to `CC1=Nc2cc(C(=O)NCc3ccc(C)cc3)ccc2Sc2ccc(Cl)cc21`, the activity change, negative = inhibition was 4.46%.

With `CCOC(=O)c1ccccc1NC(=O)CCc1c(C)nc2c(c1C)c(=O)n(C)c(=O)n2C`, the activity change, negative = inhibition is 4.81%.

For `Cc1cc(C)n(-c2c(F)c(F)c(COC(=O)c3ccccc3)c(F)c2F)n1`, the activity change, negative = inhibition is -44% (active).

Turning to `O=C(NCC(c1ccc2c(c1)OCO2)N1CCN(c2ccccc2)CC1)C(=O)Nc1ccccc1F` (centres undefined), the activity change, negative = inhibition is 4.02%.

Take `Cn1nc(C(F)(F)F)c2cc(C(=O)N3CCOCC3)sc21`: the activity change, negative = inhibition was 6.73%.

For `O=C(Cn1ncc2c3ccccc3n(Cc3ccccc3)c2c1=O)NC1CCCCCC1`, the activity change, negative = inhibition was -8.69%.

Take `O=C(NC1CCCCC1)c1ccc2c(c1)N(Cc1ccc(Cl)cc1)C(=O)c1ccccc1S2=O` (centres undefined): the activity change, negative = inhibition is -15.6%.

Regarding `CC(=O)Nc1ccc(NC(=O)CCCc2nc(-c3ccc(C(C)(C)C)cc3)no2)cc1`, the activity change, negative = inhibition is 2.77%.

Consider `O=[N+]([O-])c1ccc(NCCCO)c(C(F)(F)F)c1`, for which the activity change, negative = inhibition is 6.05%.

For `O=C(Nc1nncs1)c1cccc(S(=O)(=O)N2CCCCC2)c1`, the activity change, negative = inhibition is 5.14%.

On to `COc1ccccc1C1C(C(=O)N2CCCCC2)=C(C)Nc2nc3ccccc3n21` (centres undefined), for which the activity change, negative = inhibition was 3.49%.

Regarding `CCc1ccc(Sc2cc(C(=O)NCCCOC(C)C)c3ccccc3n2)cc1`, the activity change, negative = inhibition is 9.99%.

As to `CCCc1ccc(OCc2ccc(C(=O)N/N=C/c3cccc([N+](=O)[O-])c3)o2)c(OC)c1`, the activity change, negative = inhibition is -9.05%.

Turning to `CCn1cc(C(=O)N2CCN(c3cc(Cl)ccc3C)CC2)c(=O)c2cc(S(=O)(=O)N3CCCC3)ccc21`, the activity change, negative = inhibition is -6.15%.

With `Cn1c(CN2CCOCC2)nc2cc(NC(=O)c3ccc(Cl)cc3)ccc21`, the activity change, negative = inhibition is -2.81%.

Regarding `COc1ccc(Cl)cc1NC(=O)NC(C)C(C)(C)C` (centres undefined), the activity change, negative = inhibition is -26.1%.

On to `O=C(C1=C(O)C(=O)N(Cc2ccccc2)C1c1ccco1)c1ccco1` (centres undefined), for which the activity change, negative = inhibition was -36.2% (active).

As for `CCOC(=O)c1ccc(NC(=O)Cn2c(=O)cc(C)c3c(C)nn(-c4cccc(F)c4)c32)cc1`, the activity change, negative = inhibition was -13.3%.

In the case of `Cc1nc(SCc2ccc(F)cc2)c([N+](=O)[O-])[nH]1`, the activity change, negative = inhibition is 8.5%.

Take `CCOC(=O)N1CCc2c(sc(NCc3cccc(F)c3)c2C(=O)Nc2ccccc2OCC)C1`: the activity change, negative = inhibition is -17.6%.

For `COc1ccc(OC)c(-c2nc(C(N)=O)c3c(n2)n(-c2ccc4c(c2)OCO4)c(=O)n3C)c1`, the activity change, negative = inhibition is -6.79%.

As for `O=C1OC(OC(=O)c2ccccc2Br)C(N2CCOCC2)=C1Cl` (centres undefined), the activity change, negative = inhibition was 6.42%.

Turning to `CCn1c(=O)cc(OCC(=O)NCCCN2CCN(c3cccc(Cl)c3)CC2)c2ccccc21`, the activity change, negative = inhibition is -46.8% (active).

As for `C#CCOCCOCCOCCNc1nc(N2CCN(C(=O)[C@H](CCC(=O)O)n3cc(C(N)CO)nn3)CC2)nc(N2CCN(C(=O)[C@H](Cc3ccc(O)cc3)n3cc(C(N)[C@H](C)CC)nn3)CC2)n1` (some centres undefined), the activity change, negative = inhibition was -34.5% (active).

Consider `Cc1ccc(C(=O)Nc2ccc(C(=O)O)cc2)cc1S(=O)(=O)Nc1ccccc1`, for which the activity change, negative = inhibition was 1%.

On to `CCOC(=O)c1nnn2c3ccccc3c(=O)n(C)c12`, for which the activity change, negative = inhibition is -10.2%.

Consider `O=C(Nc1nnc(COc2ccccc2)s1)Nc1ccccc1F`, for which the activity change, negative = inhibition was -5.26%.

In the case of `Cn1c(=O)c(C(=O)O)nn(-c2ccccc2)c1=O`, the activity change, negative = inhibition is -4.78%.

For `CCn1c2ccccc2c2nnc(N3CCN(c4cc(C)ccc4C)CC3)nc21`, the activity change, negative = inhibition was -7.14%.

As for `CN1CCN(c2ccc(NC(=O)COc3ccc(Cl)cc3Cl)cc2)CC1`, the activity change, negative = inhibition is -32% (active).

On to `CN(Cc1ccccc1)C(=O)COc1ccccc1`, for which the activity change, negative = inhibition was 2.23%.

Turning to `Cc1cc(OCC(=O)NCC2(N(C)C)CCCCC2)cc(C)c1Cl`, the activity change, negative = inhibition was 1.84%.

For the compound `Cc1ccc(CCNC(=O)c2ccc(CS(=O)(=O)Cc3cccc(C)c3)o2)cc1`, the activity change, negative = inhibition is -10.5%.

Consider `O=C(CC(NCc1cccnc1)C(=O)O)Nc1ccc(O)cc1` (centres undefined), for which the activity change, negative = inhibition was 0.451%.

Regarding `Cc1ccc(Cl)cc1NC(=O)CSc1nccn1C`, the activity change, negative = inhibition is -34.7% (active).

For the compound `Cn1c(SCC(=O)N2CCCCC2)nc2c(c1=O)SCC2`, the activity change, negative = inhibition is -2.45%.

In the case of `CCc1ccc(NC(=O)CC2C(=O)NCCN2C(=S)Nc2ccccc2)cc1` (centres undefined), the activity change, negative = inhibition is -31.7% (active).

Consider `O=C(c1ccccc1)c1ccc(C(=O)N2CCN(c3ccccc3)CC2)cc1`, for which the activity change, negative = inhibition is -32.4% (active).

`COC(=O)c1ccc(NC(=O)CCc2c(C)nn(-c3ccc(N4CCCC4)nn3)c2C)cc1`: the activity change, negative = inhibition is -3.84%.

With `COc1ccccc1CCNC(=O)c1cccn1-c1nnc(N2CCCCC2)s1`, the activity change, negative = inhibition is 13.6%.

For `COc1ccccc1NC(=O)Nc1nc(CC(=O)Nc2ccccc2F)cs1`, the activity change, negative = inhibition was 2.24%.

Take `CCn1cc(C(=O)OCC(=O)Nc2cc(C)cc(C)c2)c(=O)c2ccc(C)nc21`: the activity change, negative = inhibition was 7.91%.

For `CCn1cc(C(=O)NCCO)c(=O)c2cc(F)c(N3CCN(C)CC3)cc21`, the activity change, negative = inhibition was -5.03%.

Turning to `Cc1ccc2c(c1)N(CC(=O)NCC1CCCO1)C(=O)CO2` (centres undefined), the activity change, negative = inhibition is -13.8%.

Take `CCC1CCCCN1S(=O)(=O)c1ccc(NC(=O)c2cc(=O)c3ccccc3o2)cc1` (centres undefined): the activity change, negative = inhibition is -15.6%.

For `COc1cc(OC)cc(-c2nc3nc(C)c(CCC(=O)Nc4ccc(C)cc4)c(C)n3n2)c1`, the activity change, negative = inhibition is -10.7%.

With `O=S(=O)(c1ccc(C2CCCCC2)cc1)N1CCN(c2ccc(Cl)c(Cl)c2)CC1`, the activity change, negative = inhibition is 14.7%.

For the compound `COC(=O)c1ccc(COc2cc([N+](=O)[O-])cc3cccnc23)cc1`, the activity change, negative = inhibition was -0.242%.

Turning to `Cc1ccc(CN2CCC(n3nccc3NC(=O)CCCc3ccccc3)CC2)o1`, the activity change, negative = inhibition was 3.11%.

For `CCCn1c2ccccc2c2cnn(CC(=O)NCC3CCN(Cc4ccc(C)cc4)CC3)c(=O)c21`, the activity change, negative = inhibition is -18.2%.

As to `CCN(Cc1ccccc1)Cc1c(O)ccc2c(=O)c(-c3ccc(Cl)cc3Cl)coc12`, the activity change, negative = inhibition was -1.12%.

Regarding `CCOCCCNC(=O)c1ccc2nc(CCc3ccccc3)oc2c1`, the activity change, negative = inhibition was -1.1%.

With `CC(C)c1ccc(NC(=O)Cn2ncc3ccccc32)cc1`, the activity change, negative = inhibition is -8.47%.

Take `CCOC(=O)c1cc2c(=O)n3ccccc3nc2n(CC2CCCO2)c1=NC(=O)c1ccccc1Br` (centres undefined): the activity change, negative = inhibition is 4.67%.

As for `Cc1ccc(NC(=S)N(CCN(C)C)Cc2cccs2)cc1C`, the activity change, negative = inhibition was -42.5% (active).

With `CCOC(=O)c1cccc(NC(=O)C2CCCN(S(=O)(=O)c3cnc[nH]3)C2)c1` (centres undefined), the activity change, negative = inhibition was -31.2% (active).

`COc1cc(NC(=O)c2cc(C3CC3)nc3c2c(C)nn3-c2ccccc2)cc(OC)c1`: the activity change, negative = inhibition was 0.344%.

`Cc1ccc(CC2C(=O)N(c3ccc(F)cc3)C(=O)C2C)cc1` (centres undefined): the activity change, negative = inhibition was -14.1%.

As for `CCOC(=O)c1c(C)[nH]c(CCC(=O)NCCCN2CCN(c3cccc(Cl)c3)CC2)c1C`, the activity change, negative = inhibition is -31.4% (active).

For the compound `O=C(Nc1c(-c2ccc(F)cc2)nc2ccccn12)c1cccc(F)c1`, the activity change, negative = inhibition is -0.545%.

`CCOC(=O)CN(C)Cc1c[nH]c2ccccc12`: the activity change, negative = inhibition is 0.896%.

Regarding `Cc1c(CN2CCC(CO)(CCOc3ccccc3)CC2)[nH]c2ccc(Cl)cc12`, the activity change, negative = inhibition is -2.77%.

As for `COc1cccc(NC(=S)C(C#N)=C2N(C)c3ccccc3N2C)c1`, the activity change, negative = inhibition was 0.557%.

Regarding `CC1CCN(S(=O)(=O)c2ccc3c(ccn3CCC(=O)NCc3ccc(N(C)C)cc3)c2)CC1`, the activity change, negative = inhibition was -72.7% (active).

On to `Cn1c(CNc2nc(-c3ccccc3)cs2)nnc1SCC(=O)c1ccccc1`, for which the activity change, negative = inhibition is -24.4%.

For `O=C(CSc1nc2ccccc2nc1Cc1ccccc1)N1CCCCC1`, the activity change, negative = inhibition is -12.3%.

Regarding `COc1ccc(CNC(=O)c2cc3c(-c4ccccc4F)nn(C)c3s2)c(OC)c1`, the activity change, negative = inhibition is 8.78%.

Take `CCCC12CN3CC(C)(CN(C1)C3c1ccccc1Cl)C2=O` (centres undefined): the activity change, negative = inhibition was -3.8%.

In the case of `O=C(NNC(=O)c1ccc(-n2cncn2)c([N+](=O)[O-])c1)c1ccccc1`, the activity change, negative = inhibition was -5.21%.

Take `COc1ccc(CC(=O)Nc2nnc3n2CCS3)cc1OC`: the activity change, negative = inhibition is 29.1%.

On to `O=C(NCCNc1ccc([N+](=O)[O-])cc1)c1cccc2c(Br)cccc12`, for which the activity change, negative = inhibition was -63.4% (active).

For `O=C(O)c1cc(S(=O)(=O)N(Cc2ccccc2)c2cccc(C(F)(F)F)c2)ccc1Cl`, the activity change, negative = inhibition is 3.45%.

Take `COc1ccc(-c2cc(C(=O)NCc3cc(OC)c(OC)c(OC)c3)[nH]n2)cc1`: the activity change, negative = inhibition is -10.2%.

On to `CCCCc1nn2c(=O)cc(COC(=O)c3cccc(NC(=O)COc4ccccc4)c3)nc2s1`, for which the activity change, negative = inhibition is -12.5%.

For the origin of these results see PubChem BioAssay AID504652 (National Center for Advancing Translational Sciences (NCATS), 2011).
